# Screening data from PubChem BioAssay.
# M1 ag – activates the M1 muscarinic receptor; B-score at 10 µM; CHO-M1 cells, Fluo-4 calcium fluorescence, agonist mode; stronger effect = higher value; 64,000 compounds, 3% hits;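 active = fluorescence rise, raw or as B-score row- and column-corrected plate score, outside the 99.7% band of its plate's samples, either direction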
# M1 antagonist – M1 muscarinic receptor (rat) antagonism; P08482; CHO-M1 cells, Fluo-4 calcium, ACh EC80 antagonist mode; stronger effect = lower value; B-score at 10 µM; 64,000 compounds, 3.4% hits; AID 628;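 active = calcium fluorescence response, raw or row-and-column corrected B-score, differing from the plate sample mean either way at a set confidence level, mostly lower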
# PLAP act – human PLAP activation | activation fold at 20 µM | AID 696 | purified PLAP enzyme, luminescent substrate read-out; stronger effect = higher value | 96,000 compounds, 1.2% hits | P05187; in the data active = activation fold above about 2
# Cav32 inh – blocks human Cav3.2 T-type calcium channel; 100,000 compounds, 4% hits; AID 449739; Cav3.2-expressing cells, Fluo-4 calcium fluorescence FDSS; stronger effect = lower value; B-score at 10 µM;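 active = single-dose well whose peak fluorescence ratio is a statistical outlier from its plate by either plate-standardised score or position-corrected B-score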
# M1 ag confirm – rat M1 muscarinic agonism, confirmation; CHO-M1 cells, Fluo-4 calcium fluorescence, agonist mode; actives lie on both sides; 1,700 compounds, 19% hits; fluorescence change (max-min) at 10 µM; shares compounds with M1 ag;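 active = fluorescence change differs from the solvent-only DMSO control mean at a set confidence level in both duplicate runs; inconclusive = differs from solvent-only control mean in just one of two runs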;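 also: an EC20 dose of acetylcholine follows compound addition during the same imaging run; raw fluorescence intensity difference in instrument units with no normalization to controls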
# M4 ag counter – rat M4 muscarinic agonism, M1 counter-screen; shares compounds with M1 ag; 1,700 compounds, 9% hits; CHO M4/Gqi5 cells, Fluo-4 calcium fluorescence, agonist mode; actives lie on both sides; fluorescence change (max-min) at 10 µM;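 active = fluorescence change differing from the plate's solvent-only control wells at 99.7% confidence in both duplicates, whether higher or lower; inconclusive = differs from solvent controls in only one of two duplicates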
# Target sequence (P08485 whole entry, looked up): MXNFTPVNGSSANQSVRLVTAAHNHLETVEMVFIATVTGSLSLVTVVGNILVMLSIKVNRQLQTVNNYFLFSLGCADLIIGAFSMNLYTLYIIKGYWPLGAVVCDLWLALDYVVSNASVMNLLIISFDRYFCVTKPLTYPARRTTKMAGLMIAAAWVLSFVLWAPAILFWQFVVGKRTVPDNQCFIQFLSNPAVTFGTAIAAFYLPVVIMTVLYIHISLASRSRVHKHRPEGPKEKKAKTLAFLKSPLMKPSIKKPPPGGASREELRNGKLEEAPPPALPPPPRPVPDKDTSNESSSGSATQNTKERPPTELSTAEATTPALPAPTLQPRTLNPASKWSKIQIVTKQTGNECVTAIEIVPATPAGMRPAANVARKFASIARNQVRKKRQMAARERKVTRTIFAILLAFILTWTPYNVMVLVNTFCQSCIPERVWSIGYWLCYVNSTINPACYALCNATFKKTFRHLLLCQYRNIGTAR
# The depositor's hits bear a star; ? = inconclusive; . = no result shown. Hits are enriched below; roughly 7.6% of the tested compounds scored in any of these assays.
SMILES,M1 ag,M1 antagonist,PLAP act,Cav32 inh,M1 ag confirm,M4 ag counter
COc1ccc(CCN2C(=NC(=O)CCC(=O)O)SC3CS(=O)(=O)CC32)cc1 (stereo not drawn),.,.,1,-0.17,.,.
CN(C(=O)c1cccc(C#N)c1)c1nnc(-c2cnccn2)s1,2.4,0.15,1,0.27,.,.
CC1(C)CC(=O)C2=C(C1)N(Cc1cccnc1)C(=O)C2(NC(=O)c1ccc(F)cc1)C(F)(F)F (stereo not drawn),.,.,1.2,1.8,.,.
Nc1nc(CN2CCN(Cc3ccccc3)CC2)nc(Nc2ccc3c(c2)OCCO3)n1,.,.,1.6,-0.2,.,.
Cc1nn(C)c(C)c1S(=O)(=O)N(CC(=O)NC1CCCCCC1)c1ccc(C(C)C)cc1,.,.,0.8,0.14,.,.
COc1cc(C[C@@H](CO)[C@H](CO)Cc2ccc(O)c(OC)c2)ccc1O,.,.,.,-0.33,.,.
Clc1ccc(OCc2nn3c(C4CCCCC4)nnc3s2)cc1,0.58,0.31,1.2,-2.7,.,.
CC(C)n1nc(C(=O)OCC(=O)N(C)C2CCS(=O)(=O)C2)c2ccccc2c1=O (stereo not drawn),10*,1,0.9,0.44,-11,-39
c1ccc(CN2CCN(c3ncnc4c3[nH]c3ccccc34)CC2)cc1,3.9*,-2.7*,1.3,-3.3,-1.9,?
CCOc1cc(C2CC(=O)c3c(ccc4ccccc34)N2)ccc1O (stereo not drawn),.,.,1.2,-1.7,.,.
Cc1ccc(NC(=O)N(Cc2ccc3c(c2)OCO3)Cc2cc3cc4c(cc3[nH]c2=O)OCCO4)cc1,0.63,-0.32,0.9,-0.83,.,.
O=C(c1ccc(C(=O)N2CCCCCC2)cc1)N1CCCCCC1,.,.,.,0.51,.,.
Cc1ccc2nc(-c3cccc(NC(=O)c4ccco4)c3)[nH]c2c1,7*,-0.0048,1.6,-2.3,-28,-38
Cn1cc(C(=O)c2ccccc2)cc1-c1nc2ccccc2n1C,6.5*,-0.63,1.5,-0.22,-3,-6.8
O=C(c1cc(-c2ccccc2)nn1CC1CC(c2cccnc2)=NO1)N1CCOCC1 (stereo not drawn),.,.,.,1.8,.,.
Cc1cc(C)nc(N(C#N)S(=O)(=O)c2ccccc2)n1,-0.58,-0.59,1,1,.,.
Cc1ccc(CSc2nc3c(c(=O)[nH]2)CCC3)cc1,2.3*,0.68,1.1,-0.46,28,-5.3
CC1(C)Cc2c(sc3c2C2=NCCN2C=N3)CO1,-1.2,-0.44,1.1,0.48,.,.
CCCn1c(NCc2cccc(OC)c2OC)nc2ccccc21,0.26,0.37,0.8,-1.8,.,.
CC(=O)N1CCc2cc(S(=O)(=O)NC(CC(C)C)C(=O)N3CCn4c3nc3ccccc34)ccc21 (stereo not drawn),-0.29,1.2,1.4,0.99,.,.
COC(=O)c1ccc(CC(=O)c2ccc(O)cc2O)o1,20*,0.13,1,0.23,37,11
O=C(Nc1ccc2c(c1)OCO2)c1cnn2c(C(F)(F)F)cc(-c3ccco3)nc12,1.9,0.025,1.3,0.46,.,.
Cc1ccc(S(=O)(=O)NCC(=O)N(CC(=O)NC2CCCC2)c2ccc3c(c2)OCCO3)cc1,0.16,0.51,1.3,.,.,.
CCn1cc(C(=O)Nc2ccc3c(c2)OCCO3)c2cc(OC)c(OC)cc2c1=O,4.1*,-0.0093,1.6,0.14,?,-47
Cc1ccccc1OCC(=O)Nc1sc(C(=O)Nc2cccc(C)c2C)c(C)c1C#N,.,.,0.9,0.081,.,.
SMILES,M1 ag,M1 antagonist,PLAP act,Cav32 inh,M1 ag confirm,M4 ag counter
O=C1c2ccccc2-c2onc3ccc(NCCCn4ccnc4)c1c23,97*,-11*,1.5,-1.2,9,272
O=C(Cn1nnc(-c2ccncc2)n1)N1CCc2ccccc21,.,.,1,0.62,.,.
O=C(Nc1ccc(N2CCOCC2)c(Cl)c1)c1ccc(Br)o1,11*,-2.5*,1.1,-0.4,-8.3,-16
CN(C)c1oc(-c2ccccc2F)nc1C#N,8.3*,-1.1,0.9,-0.3,-14,-45
CCCCOc1ccc(C(=O)Nc2ccncc2)cc1,11*,-3.7*,0.7,0.29,-17,?
COc1cc2c(cc1OC)C1=NC(=O)CN1C(SCc1ccccc1)=N2,.,.,1.5,.,.,.
Cc1cc(C)c(OCCCCNCc2ccccc2)c(Cl)c1,.,.,1,-1.1,.,.
Cc1cc(NC(=O)COc2ncnc3sc(C)c(C)c23)no1,15*,0.45,0.9,-0.047,-11,-16
O=C(CSc1c2c(nc3cc(Cl)ccc13)CCCC2)NCc1ccco1,.,.,1.4,-2.5,.,.
c1ccc(C2OC3c4cccc5cccc(c45)C3N2c2ccccc2)cc1 (stereo not drawn),.,.,.,-2.7,.,.
Cc1ccc(S(=O)(=O)N(C)CCCC(=O)n2nc(C)cc2C)cc1,-0.63,-0.94,1,-0.77,.,.
CCOC(=O)CSc1nnc2n(C3CCCCC3)c(=O)c3c4c(sc3n12)CCCC4,3.1,0.049,1.2,-3.7,.,.
O=C(Nc1nc2nc(-c3ccccc3)cc(-c3ccccc3)n2n1)c1ccco1,3.8*,0.021,1.3,-1.1,-24*,-57
O=C(CN1CCN(c2ccccc2)CC1)Nc1ccc(-n2cnnn2)cc1,51*,-0.44,1,-0.11,1.1,-36
CCOc1ccc(NC(=O)CC2CC(C)(C)OC2=O)cc1 (stereo not drawn),12*,0.23,0.8,0.11,-23,?
Clc1ccc(C(c2nnnn2C2CCCC2)N2CCSCC2)cc1 (stereo not drawn),8*,1,1.1,-2.5,-19,?
CCCCOc1ccc(-c2nnc(-c3ccncc3)o2)cc1,2.7*,-0.49,1.2,-0.23,-18,?
O=C(NCc1ccco1)c1cccc2ccccc12,11*,0.84,0.9,-0.44,-16,-41
CC(C)n1c(N2CCN(CC(=O)Nc3ccc4c(c3)OCCO4)CC2)nc2ccccc21,4*,-1.2,1.7,-3,-22*,?
COc1ccccc1NC(=O)CC1C(=O)NCCN1C(=O)Nc1ccc(Cl)c(Cl)c1 (stereo not drawn),-2.1*,-0.28,1.5,-0.14,?,?
COc1ccc(C(=O)NNC(=S)NC(=O)c2cc(-c3ccccc3)nc3ccccc23)cc1,.,.,1.2,.,.,.
COCCNC(=O)c1ccccc1NC(=O)c1ccc(OC)c(OC)c1,31*,0.68,1.1,0.14,-31*,-94*
CCOC(=O)N1CCN(C2=Nc3cccc4cccc2c34)CC1,8.5*,-11*,1,-0.024,107*,?
CC(C)C(=O)Nc1c2c(nc3ccccc13)N(C)CC2,1.2,-0.64,1.1,0.038,.,.
O=C(NCC(=O)N(Cc1cccs1)C(C(=O)NC1CCCC1)c1ccco1)c1cccs1 (stereo not drawn),3.2*,-1.2,1.3,-1.3,-17,?
COc1cc(NC(=O)c2ccccc2)c(OC)cc1NC(=O)CN1CCN(c2ccccn2)CC1,5.9*,-0.075,1.3,-2.4,-8.2,-36
CCOC(=O)C(CC)n1cnc2c(nnn2-c2ccc(C)cc2)c1=O (stereo not drawn),6.4*,0.53,1,-0.61,-22,-71*
